Three compounds from PubChem BioAssay (EPA / NIEHS) can be followed below.

What all share (settings): mRNA level, 48 h; actives raise or lower the signal
Read-out in assay [1]: Cytochrome P450 3A7 (Homo sapiens) (UniProt P24462)
Description: LTEA_HepaRG_CYP3A7: Life Technologies and Expression Analysis (LTEA) Assay for CYP3A7 using HepaRG (AID 2283492). The method in brief:
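Human HepaRG liver cells, 48 h post-plating, switched to serum-free induction medium and exposed in duplicate for 48 h. Dosing: 100 uM top, half-log dilutions, 8 points, 0.5% DMSO vehicle. Read-out: CYP3A7 mRNA, gain or loss fitted against DMSO baseline.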

Read-out in a further assay: CYP3A5 (gene 1577)
Put plainly: LTEA_HepaRG_CYP3A5: Life Technologies and Expression Analysis (LTEA) Assay for CYP3A5 using HepaRG (AID 2283493). The method in brief: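 mRNA induction or loss of CYP3A5 assessed in HepaRG after 48 h dosing, 100 uM top concentration, duplicate wells; TaqMan qRT-PCR with ACTB, GAPDH, POLR2A normalization; 0.5% DMSO as negative control.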

Read-out in assay [2]: Fatty Acid-Binding Protein 1 (FABP1), FABP1 (gene 2168)
Put plainly: LTEA_HepaRG_FABP1: Life Technologies and Expression Analysis (LTEA) Assay for Fatty Acid-Binding Protein 1 (FABP1) using HepaRG (AID 2283494). The gist of the method:
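Differentiated human HepaRG cells exposed 48 h in serum-free induction medium to eight half-log concentrations up to 100 uM (0.5% DMSO), duplicate. FABP1 mRNA by qRT-PCR, normalised to ACTB, GAPDH, POLR2A; bidirectional fitting against DMSO.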

Read-out in assay [3]: Cytochrome P450 4A22 (Homo sapiens) (UniProt Q5TCH4)
Put plainly: LTEA_HepaRG_CYP4A22: Life Technologies and Expression Analysis (LTEA) Assay for Cytochrome P450 4A22 (CYP4A22) using HepaRG (AID 2283495). The gist of the method: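 Readout is CYP4A22 transcript induction or loss, quantified by qRT-PCR and normalized to ACTB, GAPDH and POLR2A. Human HepaRG cells receive test chemicals for 48 h at eight half-log concentrations from 100 uM in 0.5% DMSO.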

Read-out in assay [4]: Cytochrome P450 7A1 (Homo sapiens) (UniProt P22680)
Put plainly: LTEA_HepaRG_CYP7A1: Life Technologies and Expression Analysis (LTEA) Assay for Cytochrome P450 7A1 (CYP7A1) using HepaRG (AID 2283496). The method in brief: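 Gene expression endpoint in human HepaRG liver cells treated for 48 h with test chemicals (up to 100 uM, 0.5% DMSO). Values come from bidirectional concentration-response fitting versus DMSO.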

Read-out in assay [5]: Glutamate-cysteine ligase catalytic (GCLC), GCLC (gene 2729)
Put plainly: LTEA_HepaRG_GCLC: Life Technologies and Expression Analysis (LTEA) Assay for Glutamate-cysteine ligase catalytic (GCLC) using HepaRG (AID 2283498). The method in brief:
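Differentiated HepaRG cells exposed 48 h in serum-free induction medium, eight-point half-log series topping at 100 uM in 0.5% DMSO, duplicates. GCLC mRNA by qRT-PCR normalized to ACTB, GAPDH and POLR2A, fitted bidirectionally versus DMSO.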

Read-out in assay [6]: growth arrest and DNA damage 45 (GADD45G), GADD45G (gene 10912)
Description: LTEA_HepaRG_GADD45G: Life Technologies and Expression Analysis (LTEA) Assay for growth arrest and DNA damage 45 (GADD45G) using HepaRG (AID 2283499). The method in brief:
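Gain or loss of GADD45G mRNA, quantified by TaqMan qRT-PCR against three housekeeping genes, is fitted in both directions relative to 0.5% DMSO. Human HepaRG cultures receive test chemical for 48 h at up to 100 uM.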

Read-out in assay [7]: Glutamate-cysteine ligase regulatory (GCLM), GCLM (gene 2730)
Put plainly: LTEA_HepaRG_GCLM: Life Technologies and Expression Analysis (LTEA) Assay for Glutamate-cysteine ligase regulatory (GCLM) using HepaRG (AID 2283500). The method in brief: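 Human liver HepaRG cultures receive test chemicals for 48 hours at up to 100 uM in 0.5% DMSO. GCLM expression is measured by qRT-PCR and analysed for increases or decreases against vehicle.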

Read-out in assay [8]: Glutathione S-transferase M3 (GSTM3), GSTM3 (gene 2947)
Description: LTEA_HepaRG_GSTM3: Life Technologies and Expression Analysis (LTEA) Assay for Glutathione S-transferase M3 (GSTM3) using HepaRG (AID 2283501). The gist of the method: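 HepaRG, plated 48 h, then serum-free induction medium; test chemical 48 h, duplicate; 100 uM top, half-log x8, 0.5% DMSO. Read-out: GSTM3 mRNA (TaqMan qRT-PCR, Fluidigm array). Bidirectional fit vs DMSO.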

Read-out in assay [9]: Heat shock 70 kDa protein 1 (HSPA1A), gene 3303
Put plainly: LTEA_HepaRG_HSPA1A: Life Technologies and Expression Analysis (LTEA) Assay for Heat shock 70 kDa protein 1 (HSPA1A) using HepaRG (AID 2283502). The method in brief:
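HSPA1A induction in human HepaRG liver cells is measured after 48 h of chemical treatment (100 uM maximum, 0.5% DMSO vehicle). Expression comes from qRT-PCR normalized to endogenous controls.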

Read-out in assay [10]: Hypoxia-inducible factor 1-alpha (Homo sapiens) (UniProt Q16665)
Description: LTEA_HepaRG_HIF1A: Life Technologies and Expression Analysis (LTEA) Assay for Hypoxia-inducible factor 1 (HIF1A) Trancription factor using HepaRG (AID 2283503).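 Note: HIF1A transcript by TaqMan qRT-PCR normalized to ACTB GAPDH and POLR2A.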 The gist of the method: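 HepaRG, 48 h exposure, 8-pt half-log series from 100 uM, 0.5% DMSO vehicle, duplicates. Readout: HIF1A transcript by qRT-PCR (Fluidigm array), housekeeping-normalised. Bidirectional curve fit vs DMSO baseline.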

Read-out in assay [11]: 3-Hydroxy-3-Methylglutaryl-CoA Synthase 2 (HMGCS2), HMGCS2 (gene 3158)
Description: LTEA_HepaRG_HMGCS2: Life Technologies and Expression Analysis (LTEA) Assay for 3-Hydroxy-3-Methylglutaryl-CoA Synthase 2 (HMGCS2) using HepaRG (AID 2283504). The method in brief:
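HepaRG, plated 48 h then switched to serum-free induction media; cmpd 8-pt, max 100 uM, 1/2-log, 0.5% DMSO, n=2, 48 h. HMGCS2 mRNA by Fluidigm TaqMan qRT-PCR, ACTB/GAPDH/POLR2A norm; bidirectional fit vs DMSO.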

Read-out in the next assay: HGF (gene 3082)
Description: LTEA_HepaRG_HGF: Life Technologies and Expression Analysis (LTEA) Assay for Hepatocyte Growth Facto (HGF) using HepaRG (AID 2283505). The gist of the method: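 Read-out is HGF transcript level by qRT-PCR, normalized to three housekeeping genes, fitted bidirectionally against 0.5% DMSO vehicle. Human HepaRG cells received test chemicals for 48 h at up to 100 uM.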

Read-out in assay [12]: Insulin Like Growth Factor 1 (IGF1), IGF1 (gene 3479)
Put plainly: LTEA_HepaRG_IGF1: Life Technologies and Expression Analysis (LTEA) Assay for Insulin Like Growth Factor 1 (IGF1) using HepaRG (AID 2283506). The method in brief: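 Using human HepaRG liver cells, IGF1 transcript induction or suppression is measured 48 h after dosing across eight concentrations capped at 100 uM. Values derive from bidirectional concentration-response fitting with DMSO as baseline.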

Read-out in assay [13]: Intercellular Adhesion Molecule 1 (ICAM1), ICAM1 (gene 3383)
Description: LTEA_HepaRG_ICAM1: Life Technologies and Expression Analysis (LTEA) Assay for Intercellular Adhesion Molecule 1 (ICAM1) using HepaRG (AID 2283507). The method in brief:
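Readout is qRT-PCR mRNA level, normalized to three housekeeping genes and fitted bidirectionally against 0.5% DMSO vehicle. Human HepaRG cultures received compound for 48 h, top concentration 100 uM with half-log dilutions.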

Read-out in assay [14]: Insulin-like growth factor-binding protein 1 (IGFBP1), IGFBP1 (gene 3484)
Put plainly: LTEA_HepaRG_IGFBP1: Life Technologies and Expression Analysis (LTEA) Assay for Insulin-like growth factor-binding protein 1 (IGFBP1) using HepaRG (AID 2283508). The method in brief:
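Thawed HepaRG cells are plated for 48 h, switched to serum-free induction medium, then dosed in duplicate for another 48 h (100 uM top, half-log steps). Lysates in RLT go to qRT-PCR, and gain or loss of signal is fitted relative to vehicle.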

Read-out in assay [15]: Interleukin 6 (IL6), IL6 (gene 3569)
Put plainly: LTEA_HepaRG_IL6: Life Technologies and Expression Analysis (LTEA) Assay for Interleukin 6 (IL6) using HepaRG (AID 2283509). The method in brief:
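HepaRG cells exposed in duplicate for 48 h to eight half-log concentrations, top 100 uM, in 0.5% DMSO serum-free induction medium. mRNA measured by qRT-PCR, normalized to ACTB, GAPDH and POLR2A. Bidirectional fit versus DMSO.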

Read-out in assay [16]: Interleukin 6 Receptor (IL6R), IL6R (gene 3570)
Put plainly: LTEA_HepaRG_IL6R: Life Technologies and Expression Analysis (LTEA) Assay for Interleukin 6 Receptor (IL6R) using HepaRG (AID 2283510).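 For AC50: TaqMan qRT-PCR signal normalized to ACTB GAPDH and POLR2A housekeeping genes.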 The gist of the method:
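Concentration-response in human liver HepaRG cells: eight concentrations from 100 uM downward by half-logs, 48 h exposure, 0.5% DMSO vehicle. IL6R mRNA change measured by qRT-PCR and fitted in both directions relative to vehicle.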

Read-out in assay [17]: Potassium channel subfamily K member 1 (KCNK1), KCNK1 (gene 3775)
Put plainly: LTEA_HepaRG_KCNK1: Life Technologies and Expression Analysis (LTEA) Assay for Potassium channel subfamily K member 1 (KCNK1) using HepaRG (AID 2283511). The method in brief:
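Differentiated HepaRG cells, 48 h exposure in serum-free induction medium with 0.5% DMSO; 8 concentrations, half-log from 100 uM, duplicate. KCNK1 mRNA by qRT-PCR, normalized to ACTB, GAPDH, POLR2A; bidirectional fit vs DMSO.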

Read-out in assay [18]: Glutathione S-Transferase (GSTA2), GSTA2 (gene 2939)
Description: LTEA_HepaRG_GSTA2: Life Technologies and Expression Analysis (LTEA) Assay for Glutathione S-Transferase (GSTA2) using HepaRG (AID 2283497). The gist of the method:
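Differentiated human HepaRG cells were exposed in duplicate for 48 h in serum-free induction medium, 8 points from 100 uM top in half-log steps, 0.5% DMSO. GSTA2 mRNA was measured by TaqMan qRT-PCR, normalized to ACTB, GAPDH and POLR2A; bidirectional fit versus DMSO.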

Where “and” joins values, the source holds several entries; their conditions need not be identical. Equal values may be shown once. Some compounds were tested as several samples or in several runs, with calls that do not always agree. Calls of active or inactive are those of the source. Rule for the calls: active = hit-call score of the fitted dose curve at least 0.9, where 1 is the maximum; inactive = score below 0.9.

Hypoxia-inducible factor 1-alpha (Homo sapiens), sequence (Q16665 whole entry, looked up): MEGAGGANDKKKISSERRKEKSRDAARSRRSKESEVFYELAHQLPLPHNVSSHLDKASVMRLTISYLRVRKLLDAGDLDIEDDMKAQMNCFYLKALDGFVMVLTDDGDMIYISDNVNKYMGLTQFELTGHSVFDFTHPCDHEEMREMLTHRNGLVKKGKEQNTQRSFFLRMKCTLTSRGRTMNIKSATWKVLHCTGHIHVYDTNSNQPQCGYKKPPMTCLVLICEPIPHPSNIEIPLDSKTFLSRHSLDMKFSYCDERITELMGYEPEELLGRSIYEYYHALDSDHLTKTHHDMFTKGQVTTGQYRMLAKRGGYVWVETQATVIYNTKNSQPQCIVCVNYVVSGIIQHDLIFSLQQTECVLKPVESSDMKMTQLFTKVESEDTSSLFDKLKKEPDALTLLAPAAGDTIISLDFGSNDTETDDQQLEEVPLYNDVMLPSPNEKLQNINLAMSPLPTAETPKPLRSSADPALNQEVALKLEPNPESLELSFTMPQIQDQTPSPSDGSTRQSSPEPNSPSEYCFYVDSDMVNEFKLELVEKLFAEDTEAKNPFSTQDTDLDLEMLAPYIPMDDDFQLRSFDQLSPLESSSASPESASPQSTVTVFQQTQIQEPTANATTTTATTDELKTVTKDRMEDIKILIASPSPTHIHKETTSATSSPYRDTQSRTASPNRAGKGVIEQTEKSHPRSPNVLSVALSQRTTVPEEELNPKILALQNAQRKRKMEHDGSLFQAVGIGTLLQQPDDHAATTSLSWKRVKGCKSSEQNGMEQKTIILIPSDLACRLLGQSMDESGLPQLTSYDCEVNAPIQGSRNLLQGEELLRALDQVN
Cytochrome P450 3A7 (Homo sapiens), sequence (P24462 whole entry, looked up): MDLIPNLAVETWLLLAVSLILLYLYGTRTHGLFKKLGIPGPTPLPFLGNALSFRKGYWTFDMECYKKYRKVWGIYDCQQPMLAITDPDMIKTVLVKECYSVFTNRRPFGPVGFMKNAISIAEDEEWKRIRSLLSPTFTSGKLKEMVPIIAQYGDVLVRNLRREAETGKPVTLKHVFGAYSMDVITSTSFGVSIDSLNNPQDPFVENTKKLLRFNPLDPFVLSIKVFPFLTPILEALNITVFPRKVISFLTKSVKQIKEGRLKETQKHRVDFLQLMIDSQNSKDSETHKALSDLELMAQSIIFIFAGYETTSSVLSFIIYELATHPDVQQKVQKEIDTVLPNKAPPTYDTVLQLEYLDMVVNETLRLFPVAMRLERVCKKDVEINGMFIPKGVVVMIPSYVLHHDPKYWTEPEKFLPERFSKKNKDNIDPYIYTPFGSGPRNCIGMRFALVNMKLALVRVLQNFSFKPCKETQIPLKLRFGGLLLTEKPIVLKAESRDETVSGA

As to `CC1(c2ccc(Oc3ccccc3)cc2)OC(=O)N(Nc2ccccc2)C1=O` (configuration not stated), the AC50 in assay [1] is 24.8 µM (active); with CYP3A5 (gene 1577), 90.2 µM (active); in assay [2], 18.7 µM (active); in assay [3], 9.55 µM (active); in [4], 12.3 µM (active); in assay [6], 12.3 µM (active). The half-maximal activity concentration (AC50) in assay [7] is 9.75 µM (active); in [8], 50.2 µM (active); in assay [9] it was 80.5 µM (active); in assay [11], 12.5 µM (active); in assay [12] it was 8.33 µM (active); in [13], 13.3 µM (active). The AC50 was 13.4 µM (active) in assay [14], 21.1 µM (active) in [15] and 26.3 µM (active) in [17]. For the same compound, the compound was classed as inactive (in [5]; in assay [10]; with HGF (gene 3082); in assay [16]).
Take `CCOC1Oc2ccc(OS(C)(=O)=O)cc2C1(C)C` (configuration not stated): the outcome (in [1]; in assay [5]; in [8]; in [9]; in assay [10]; with HGF (gene 3082)) was inactive. Moreover, the result in [13] and in assay [17] was inactive. The AC50 was 75.2 µM (active) with CYP3A5 (gene 1577); 63.7 µM (active) in assay [2]; 62.6 µM (active) in assay [3]; 85.6 µM (active) in [4]; 82 µM (active) in assay [18]; 78.3 µM (active) in assay [6]. Besides, the half-maximal activity concentration (AC50) in [7] was 81.8 µM (active); in assay [11] it was 79.4 µM (active); in assay [12], 62.3 µM (active); in assay [14], 79.4 µM (active); in assay [15], 89.4 µM (active); in assay [16], 60.7 µM (active).
For the compound `ClC1C(Cl)C(Cl)C(Cl)C(Cl)C1Cl` (configuration not stated), the call (in assay [1]; in the assay with CYP3A5 (gene 1577); in [2]; in assay [4]; in [5]; in assay [6]) was inactive. Besides, the call (in assay [7]; in assay [8]; in assay [9]; in assay [10]; in assay [11]; in the assay with HGF (gene 3082)) was inactive. The compound was called inactive in assay [13], in assay [14], in assay [15], in assay [16] and in [17]. Besides, the AC50 in assay [2] was 6.88 µM (active); in assay [3], 9.67 µM (active) and 8.27 µM (active); in [4], 3.88 µM (active); in assay [6], 0.488 µM (active); in assay [11], 25.4 µM (active); in assay [12] it was 6.89 µM (active).

One may read the AC50 as the concentration at which the activity in the assay is half-maximal.
